High-throughput results from PubChem.
Rows were chosen to be rich in hits. Some 15% of all compounds tested hit in one or more screens of this group.
RORgamma inh = blocks mouse ROR gamma transcriptional activity | P51450 | Drosophila S2 Gal4-RORgamma UAS-luciferase reporter, 20 h | Potency, µM (titrated, usually from 53.6 µM), for inactives: at the highest dose activity change, negative = inhibition, usual class: inhibitors | actives 5.4% (n = 310,000); note: nearly all actives have a fitted effect of over 60% in size
Target sequence (P51450 whole entry, looked up, the tested form may be a part): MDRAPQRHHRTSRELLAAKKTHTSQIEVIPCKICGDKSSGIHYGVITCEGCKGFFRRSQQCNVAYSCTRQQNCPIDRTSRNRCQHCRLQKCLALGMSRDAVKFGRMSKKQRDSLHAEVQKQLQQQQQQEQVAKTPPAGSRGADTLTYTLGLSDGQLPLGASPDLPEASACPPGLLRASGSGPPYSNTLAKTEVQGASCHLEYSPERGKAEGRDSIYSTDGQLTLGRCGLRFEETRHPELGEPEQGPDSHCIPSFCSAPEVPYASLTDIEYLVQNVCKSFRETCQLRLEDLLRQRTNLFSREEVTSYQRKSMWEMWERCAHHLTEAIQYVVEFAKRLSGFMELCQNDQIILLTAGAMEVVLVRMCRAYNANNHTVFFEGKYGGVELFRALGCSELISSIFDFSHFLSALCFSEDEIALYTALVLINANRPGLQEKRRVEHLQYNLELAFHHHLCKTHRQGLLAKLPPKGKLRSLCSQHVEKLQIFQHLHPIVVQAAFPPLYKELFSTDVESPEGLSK
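ROR gamma transcriptional activity was tracked as Gal4-UAS luciferase output in stably transfected Drosophila Schneider cells, with compound added 1 hr before 700 uM copper sulfate induction and a 20 hr ambient-temperature incubation.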
TDP1 cell noCPT = qHTS for Inhibitors of human tyrosyl-DNA phosphodiesterase 1 (TDP1): qHTS in cells in absence of CPT; Potency, µM (highest dose often 46.2 µM), for inactives: top-dose activity change, negative = growth inhibition, usual class: inhibitors; actives 15% (n = 420,000); DT40 Tdp1-/- hTDP1 cells, no CPT, ATP luminescence, 48 h; note: nearly all actives have a fitted effect of over 55% in size
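Seeded 400 DT40-hTDP1 cells/well (vehicle DMSO, no 20 nM CPT); pinned compounds; ≥48 hr at 37 °C; CellTiter-Glo luminescence as viability measure.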
VP16 counter = inhibits Gal4-VP16 luciferase reporter, ROR gamma counter-screen | Drosophila S2 Gal4-VP16 UAS-luciferase, luminescence, 20 h | Potency, µM (highest dose often 53.6 µM), for inactives: at the top dose activity, negative = inhibition, hits mostly inhibitors | actives 3.5% (n = 310,000);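 note: Gal4-VP16 expression switched on by copper sulfate through the metallothionein promoter; nearly all actives have a fitted effect of over 50% in size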
ELG1 DNA repair = blocks ELG1-dependent DNA repair in HEK293T cells. HEK293T ELG1-luciferase reporter, luminescence, 16 h; DNA damage induced by 5-fluorouridine. Potency, µM (series often up to 46.1 µM), without a hit: top-dose activity change, negative = inhibition, usual class: inhibitors. AID 504467. actives 2.3% (n = 330,000); note: nearly all actives have a fitted effect of over 55% in size
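Step one: seed 2,000 cells per well. Step two: pin-transfer compound or DMSO alongside 5-fluorouridine. Step three: incubate 16 hr, 37 °C, 5% CO2. Step four: add ONE-Glo, wait 30 min, read luminescence.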
DT40 TDP1 CPT = DT40-hTDP1 cell growth loss with CPT. chicken DT40 Tdp1-/-;hTDP1 cells + 20 nM CPT, ATP luminescence, 48 h. Potency, µM (highest dose often 46.2 µM), for inactives: at the highest dose activity change, negative = growth inhibition, hits mostly inhibitors. actives 12% (n = 420,000); note: nearly all actives have a fitted effect of over 55% in size
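Chicken DT40 Tdp1-/- cells complemented with human TDP1, 400 cells/well, exposed to compounds plus 20 nM camptothecin for at least 48 h at 37 C; viability read as ATP content by CellTiter-Glo luminescence.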
12-LOX inh = ALOX12 (human) lipoxygenase inhibition; actives 1.1% (n = 580,000); purified 12hLO, xylenol orange hydroperoxide absorbance; Potency, µM (top dose mostly 108 µM), for the others: at the top dose activity change, negative = inhibition, actives largely listed as inhibitors
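Purified human 12hLO (150 nM final) in 25 mM Hepes, 0.01% Triton X-100, pH 7.0 was preincubated 15 min at room temperature with compound. Then 40 uM arachidonic acid was added, 30 min. Hydroperoxide was read by Fe-XO absorbance ratio 573/405 nm.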
Numbers without * were called inactive; ? = inconclusive; · = not tested or not shown; ! = not confirmed by another sample; [ ] = remark or other dose. Calls come from the whole dose curve; as a rule, active = well fitted curve in the direction sought with a large enough effect; inconclusive = small, poorly fitted or top-dose-only effect, or another doubt; inactive = no such curve, though single readings can be large; an effect the other way counts as inactive or inconclusive. % is set by controls: 0 for no effect and ±100 for the full control effect; potency is the fitted concentration of half-maximal effect.

SMILES | RORgamma inh | TDP1 cell noCPT | VP16 counter | ELG1 DNA repair | DT40 TDP1 CPT | 12-LOX inh
CC1CCN(CCCCOc2ccc(Br)cc2)CC1 | -11% | ? | -2% | -1% | ? | ?
CCCN1CCC(=O)N([C@H](CSc2ccc(OC)cc2)Cc2ccccc2)CC1 | ? | 18µM* | 3% | -1% | ? | -8%
O=C(CSc1nnc(-c2ccc3c(c2)OCO3)n1-c1ccccc1)c1ccccc1 | -8% | 23µM* | -18% | 1% | 16µM* | -17%
N#CC1=C(N)Oc2cc(O)ccc2C1c1ccccc1 (centres undefined) | 0% | ? | -1% | -12% | -22% | 4.5µM*!
Clc1ccc(OCc2nn3c(-c4ccco4)nnc3s2)cc1 | 0%[10 µM] | 18µM* | 9% | -10% | ? | -33%
Cc1c(CCC(=O)NC2CC2)c(=O)oc2c(C)c(O)ccc12 | -5% | -16% | -6% | -4% | 8% | ·
Cc1ccc(-c2noc(-c3ccc(Br)cc3)n2)s1 | · | · | · | · | · | 13%
O=C(Nc1nnc(-c2cccs2)o1)c1cccc(Oc2ccccc2)c1 | 0.28µM* | 7.3µM* | 0.56µM* | -28% | 10µM* | -12%
O=S(=O)(NCCCCCNS(=O)(=O)c1ccc(F)cc1)c1ccc(F)cc1 | 28% | 13µM* | 0% | ? | 11µM* | -15%
CC(=O)c1cn(CC(=O)N2CCOCC2)c2ccccc12 | · | · | · | · | · | 6%
Cc1ccc(C)c(S(=O)(=O)Nc2ccc3scnc3c2)c1 | ? | 18µM* | ? | -26% | 23µM* | ?
Cn1c(=O)c2c(ncn2CC(=O)Nc2ccc3c(c2)CCC3)n(C)c1=O | · | · | · | · | · | -8%
O=C(Cc1ccc(Cl)cc1)NC1CCN(c2cc(-c3ccc(F)cc3)[nH]n2)CC1 | · | · | · | · | · | -1%
O=C(c1cccnc1CCC1COc2ccccc2O1)N1CCCC1 (centres undefined) | · | · | · | · | · | -5%
O=C(CCc1cccs1)Nc1nc(-c2ccc(Cl)cc2)cs1 | · | · | · | · | · | -1%
Cc1cc(C)nc(Nc2ncc(O)n2-c2ccc(C)c(C)c2)n1 | -25% | -15% | 6% | -6% | 2% | 0%
O=C(Nc1ccc2nn(-c3ccccc3)nc2c1)c1ccc2c(c1)OCCO2 | 18% | 7.3µM* | -20% | ? | ? | ?
CC(C)NC(=O)Nc1ccc2c(c1)C(=O)N([C@H](C)CO)C[C@H](C)[C@@H](CN(C)Cc1ccc(C(F)(F)F)cc1)OCCCC[C@H](C)O2 | · | ? | · | · | 21µM* | -23%
CCN1CCC(N2CCN(c3ccc(Cl)cc3)CC2)CC1 | ? | -19% | -2% | 8% | 5% | ·
O=C(CS(=O)(=O)c1ccccc1)N1CCN(c2ccccc2)CC1 | · | -11% | · | ? | -3% | -35%
CCn1c(=NC(=O)c2ccc(S(=O)(=O)N3CCCCC3)cc2)sc2cccc(OC)c21 | · | 1.5µM* | · | · | 2.6µM* | -11%
CC1(C(=O)NCc2cccc3ccccc23)CCN1CCc1ccccc1 (centres undefined) | · | 18µM* | · | · | ? | -6%
COc1ccc(C)cc1NC(C)C(=O)N(C)Cc1cccc(F)c1 (centres undefined) | · | · | · | · | · | -18%
Cc1nc2ccc(NC(=O)c3ccc(S(=O)(=O)N4CCOCC4)cc3)cc2s1 | -17% | -21% | -5% | 9.2µM* | -3% | 0%
Cc1nc(C)c(CC(=O)N2CCOc3ccc(CN4CCN(c5ccccn5)CC4)cc3C2)s1 | · | 7.3µM* | · | · | ? | 31%
SMILES | RORgamma inh | TDP1 cell noCPT | VP16 counter | ELG1 DNA repair | DT40 TDP1 CPT | 12-LOX inh
CCOC(=O)N1CCN(C(=O)C[C@@H]2C[C@@]3(C(=O)OCC)CCCC=C3N(Cc3ccc4c(c3)OCO4)C2=O)CC1 | · | ? | · | · | ? | -10%
COc1ccc(-c2cc(C(=O)Nc3cc(OC)cc(C(=O)Nc4cccc(C(F)(F)F)c4)c3)[nH]n2)cc1 | 15% | 2.6µM* | -5% | -4% | 2.3µM* | 2%
CC(=O)N1C[C@@H]2CCCN3CCC[C@@H]([C@H]23)[C@H]1CCCC(=O)Nc1ccccc1 | · | · | · | · | · | -13%
CN1/C(=C\C(=O)COC(=O)c2ccc([N+](=O)[O-])o2)C(C)(C)c2ccccc21 | ? | -15% | -14% | 1% | -11% | 0%
COc1ccc(-c2csc(NC(=S)NC(=O)c3ccc4ccccc4c3)n2)cc1OC | 2µM* | ? | ? | -7% | ? | ?
COC(=O)c1[nH]c2ccc(C)cc2c1NC(=O)CN1CCN(c2ccc(F)cc2)CC1 | -43% | 16µM* | 13µM* | 9.2µM* | 11µM* | 0%
COc1ccc(NC(=O)Nc2cccs2)cn1 | -19% | 18µM* | 16% | ? | 13µM* | ?
CCN(CC)C(=O)CN(C)c1nc2ccccc2o1 | · | · | · | · | · | 16%
Cc1c(CC(=O)NCc2ccc(F)cc2)c(=O)oc2cc(O)ccc12 | · | · | · | · | · | -20%
COc1ccc(CCNc2nc3ccccc3n3cnnc23)cc1OC | 20% | ? | -5% | ? | -26% | -4%
CC(C)NC(=S)NN=C1CCC(c2ccccc2)CC1 (centres undefined) | 5.6µM* | 16µM* | 11µM* | -2% | ? | ?
COc1cccc(Nc2ncc3ncc(=O)n(CCC#N)c3n2)c1 | ? | -11% | 12% | · | -6% | 0%
O=C(c1ccc2c(c1)OCCO2)C1CCN(C(=O)Nc2ccc(F)cc2)CC1 | 8% | 18µM* | -20% | ? | ? | -19%
CC(=O)c1c(C)oc2c1C(=O)c1ccccc1C2=O | 4µM* | 7.3µM* | 16µM* | 12µM* | 8.2µM* | -9%
CC(=O)N1CCC(CC(=O)N2C[C@@H](Oc3cccnc3)C[C@H]2C(=O)N2CCOCC2)CC1 | · | · | · | · | · | 62%
